This is a sample that favours compounds with a hit; in the whole collection about 1.2% have one here.
RGS7-Gao reg: RGS7-Galphao binding modulators, primary screen, biochemical, multiplexed bead flow cytometry; Guanine nucleotide-binding protein G(o) subunit alpha (Homo sapiens), P09471; actives 0.35% (n = 220,000); actives lie on both sides; binding response (% of control), % at 10 µM; in the data active means binding response below about 49% or above about 150%; inconclusive means no clear call, values can overlap the other calls; inactive means in between;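 further: fluorescent Galphao held in activated GDP-AlF4 state binding bead-coupled RGS7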
Target sequence (P09471 whole entry, looked up): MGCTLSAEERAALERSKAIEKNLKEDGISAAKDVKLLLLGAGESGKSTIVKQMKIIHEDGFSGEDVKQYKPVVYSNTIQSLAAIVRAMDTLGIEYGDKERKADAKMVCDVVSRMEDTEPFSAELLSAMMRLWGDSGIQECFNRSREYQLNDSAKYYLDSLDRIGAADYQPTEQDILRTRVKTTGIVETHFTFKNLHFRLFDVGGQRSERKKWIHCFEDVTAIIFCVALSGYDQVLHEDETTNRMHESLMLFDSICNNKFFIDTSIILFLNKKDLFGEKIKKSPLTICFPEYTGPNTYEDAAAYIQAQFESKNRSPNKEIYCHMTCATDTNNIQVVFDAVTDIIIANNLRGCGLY
RGS16-Gao: modulators of RGS16 binding to Galphao, primary screen, biochemical, human proteins, multiplexed bead flow cytometry | actives 0.38% (n = 220,000) | bead-based flow cytometry RGS16-Galphao binding, fluorescence; actives lie on both sides | binding response (% of control), % at 10 µM | Regulator of G-protein signaling 16 (Homo sapiens) + Guanine nucleotide-binding protein …; call rule not given here;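 further: Galphao activated by GDP with aluminum fluoride before binding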
Target sequence (O15492 whole entry, looked up): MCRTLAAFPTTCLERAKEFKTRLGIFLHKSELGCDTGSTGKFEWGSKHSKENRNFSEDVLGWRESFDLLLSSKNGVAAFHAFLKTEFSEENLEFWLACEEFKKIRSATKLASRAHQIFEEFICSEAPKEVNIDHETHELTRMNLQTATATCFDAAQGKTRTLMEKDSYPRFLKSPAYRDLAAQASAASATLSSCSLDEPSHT
Target sequence (P09471 whole entry, looked up): as the sequence (P09471 whole entry, looked up) above
RGS4-Gao reg: modulators of RGS4 binding to Galphao, primary screen, biochemical, multiplexed bead flow cytometry; Guanine nucleotide-binding protein G(o) subunit alpha (Homo sapiens), P09471; actives lie on both sides; binding response (% of control), % at 10 µM; actives 0.33% (n = 220,000); AID 1415, 2008; in the data active means binding response below about 49% or above about 150%; inactive means in between;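 further: fluorescent Galphao activated with aluminum fluoride binding bead-coupled RGS4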
Avidin fluor: green autofluorescence of compounds with avidin beads – biophysical, 488/530 nm, flow cytometry, artefact control, profiling panel; compound fluorescence 488/530 nm; hits give high values; fluorescence (KMESF) at 10 µM; actives 0.38% (n = 220,000); AID 1775, 2009; in the data active means fluorescence above about 47
RGS8-Gao reg: RGS8-Galphao binding modulators, primary screen, biochemical, multiplexed bead flow cytometry; actives lie on both sides; response (percent of control binding), % at 10 µM; actives 0.34% (n = 220,000); AID 1423, 2008; in the data active means response below about 60% or above about 140%; inactive means in between;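 further: Galphao activated as the GDP aluminium fluoride complex binding bead-coupled RGS8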
GSH fluor: compound fluorescence on glutathione beads, profiling panel, artefact control, biophysical, 488/530 nm, flow cytometry | fluorescence (KMESF) at 10 µM | actives 0.25% (n = 190,000) | GSH beads flow cytometry, compound fluorescence 488/530 nm; hits give high values; in the data active means fluorescence above about 89;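 further: glutathione beads carrying GST-tagged Bcl family fusion proteins plus one bare bead set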
Each line names hits and unclear results; the compound was inactive in the other large screens; [ ] = remark or other dose.

CC(=O)Oc1ccc2oc3c(c2c1)C(=O)CCC3	GSH fluor 260
COc1ccccc1NC(=O)Cn1nnc2sc3c(c2c1=O)CC(C)(C)OC3	RGS7-Gao reg inconclusive (no result: GSH fluor)
O=C(COC(=O)C1CCN(S(=O)(=O)c2cccc3cccnc23)CC1)c1ccccc1	none
CN(CCN1CCc2ccccc2C1)Cc1nc(Cc2ccccc2F)no1	RGS7-Gao reg 17.1, RGS16-Gao 20.2, RGS4-Gao reg 27.6, RGS8-Gao reg 27.0
Cc1cccc(N(CC(=O)N/N=C/c2cc([N+](=O)[O-])ccc2Cl)S(C)(=O)=O)c1C	Avidin fluor 49
C=CCS/C(N)=N\N=C\c1cc(Br)cc([N+](=O)[O-])c1O	RGS7-Gao reg inconclusive (no result: GSH fluor)
COCCN(C(=O)Nc1ccc(OC)cc1OC)C1CCN(C(C)C)CC1	Avidin fluor 51
CC(C(=O)OCc1nnc(-c2ccccc2)o1)N1C(=O)c2ccccc2C1=O (stereo not drawn)	GSH fluor 263
CCC1(CC)Cc2ccccc2C(N)=C1C#N	Avidin fluor 63
CCOc1ccc(N2C(=O)CC(SCCN)C2=O)cc1 (stereo not drawn)	GSH fluor 267
CCCOc1ccc(C2CC(=O)NC2=O)cc1 (stereo not drawn)	none
CN(C)S(=O)(=O)c1cc(C(=O)OCCn2cnc3c2c(=O)n(C)c(=O)n3C)ccc1Cl	RGS7-Gao reg inconclusive
CCn1c2ccccc2c2cc(NC(=O)N3CCOCC3)ccc21	Avidin fluor 47
O=c1oc2cc(O)ccc2cc1-c1nc2c(s1)CCc1ccccc1-2	GSH fluor 159
O=S(=O)(Nc1cc2nc3ccccc3nc2n1Cc1ccccc1)c1ccc(Cl)cc1	none
CSC(=Nc1cccc(C)c1)NC#N	none
COC(=O)c1nc(-c2ccccc2)oc1N1CCOCC1	RGS7-Gao reg inconclusive
COc1ccc(C2=C(O)C(C)N(c3ccccc3)C2=N)cc1OC (stereo not drawn)	Avidin fluor 53
COC(=O)Cc1nc(Nc2ccccc2)sc1C	RGS7-Gao reg inconclusive (no result: GSH fluor)
CC(C)OC(=O)CSc1nnc(-c2cnccn2)n1Cc1ccco1	none
O=C(O)CCCN=CC1=C(O)CNC1=O	none
CCOc1ccc(CC(=O)NNC(=O)NC2CCCCC2)cc1	none
COc1ccc(CSc2nnc(SCc3ccc([N+](=O)[O-])cc3)s2)cc1	none
O=C(Nc1ccc(C(F)(F)F)cc1)N1CCN(c2ccnc3cc(Cl)ccc23)CC1	RGS7-Gao reg inconclusive (no result: GSH fluor)
c1ccc2c3c([nH]c2c1)-c1[nH]ncc1CC3	GSH fluor 265
O=C(Nc1ccc(Cl)cc1C(=O)N1CCCC1)c1cccc([N+](=O)[O-])c1	none
O=C(OCC(=O)C12CC3CC(CC(C3)C1)C2)c1cccnc1Cl	none (no result: GSH fluor)
COC(=O)Nc1ccc2c(c1)OCO2	GSH fluor 100
CCOc1ccc(-c2nc(CSc3nncs3)cs2)cc1OC	none
COc1cc(-c2nc3oc4ccccc4c(=O)c3c(=O)n2Cc2ccco2)cc(OC)c1OC	Avidin fluor 49
CCOC(=O)C1CCN(c2nc3ccccc3n2CC(=O)c2ccccc2)CC1	none
O=C(COc1ccccc1)N1CCN(c2ccc([N+](=O)[O-])c(N3CCCCC3)c2)CC1	Avidin fluor 54
O=C(NCCCn1ccnc1)c1cc(S(=O)(=O)N2CCOCC2)c(Cl)cc1Cl	GSH fluor 249
CCOc1ccc2nc(NC(=O)c3cccc(-c4cc5ccccc5oc4=O)c3)sc2c1	Avidin fluor 74
Cc1ccc(C(O)P(=O)(OC2CCCCC2)OC2CCCCC2)cc1 (stereo not drawn)	Avidin fluor 56
C=CCNC(=S)Nc1ccc(N(C)C)cc1	RGS7-Gao reg inconclusive (no result: GSH fluor)
CCSc1nnc(NC(=O)CSc2nc3c(c(=O)n2-c2ccccc2)SCC3)s1	GSH fluor 147
CCOC(=O)c1c(C)oc2ccc(NS(=O)(=O)c3cccs3)cc12	none
CCOCCCNCc1c(Cl)cccc1Cl	Avidin fluor 60
COc1ccc(S(=O)(=O)NCc2ccc(C(=O)N3CCc4ccccc4C3)cc2)cc1	none
O=C1N/C(=N\N=C\c2cccs2)SC1Cc1ccc(Cl)c(Cl)c1 (stereo not drawn)	none
CN1CC(=O)N(CCOc2ccccc2)C1=O	GSH fluor 263
Cc1oc2c(O)c(O)ccc2c(=O)c1-c1ccccc1	RGS7-Gao reg inconclusive (no result: GSH fluor)
CCn1c(SCC(=O)N2CC(=O)Nc3ccccc32)nnc1-c1ccoc1C	GSH fluor 260
COc1ccc(/C=N/NC(=O)c2cccc(NC(C)=O)c2)c(C(=O)O)c1OC	none
CC(=O)Nc1ccccc1P(=O)(c1ccccc1)c1ccccc1OC(C)=O (stereo not drawn)	RGS7-Gao reg inconclusive (no result: GSH fluor)
CC1CCN(C(c2ccc(N(C)C)cc2)c2nnnn2Cc2ccc(F)cc2)CC1 (stereo not drawn)	GSH fluor 251
O=C(OCc1ccc(Cl)c(Cl)c1)c1cnccn1	GSH fluor 270
O=C(C1CCN(S(=O)(=O)c2cccnc2)CC1)N1CCN(C2CCCC2)CC1	Avidin fluor 71
Cc1onc(-c2c(F)cccc2Cl)c1C(=O)OCC(=O)Nc1c(C)n(C)n(-c2ccccc2)c1=O	GSH fluor 279
CCCc1cc(=O)[nH]c(SCC(=O)Nc2ccc([N+](=O)[O-])cc2C#N)n1	RGS7-Gao reg inconclusive (no result: GSH fluor)
Cc1ccc(C)c2[nH]c(=O)c(C(c3nnnn3Cc3ccccc3)N3CCc4ccccc4C3)cc12 (stereo not drawn)	GSH fluor 266
O=Cc1ccccc1OCCOc1ccc([N+](=O)[O-])cc1	none
O=C(NC(=O)N1CCN(c2ccc([N+](=O)[O-])cn2)CC1)c1c(Cl)cccc1Cl	RGS7-Gao reg inconclusive, Avidin fluor 49 (no result: GSH fluor)
COc1ccc(NC(=O)CC(C)=O)c(OC)c1	RGS7-Gao reg inconclusive (no result: GSH fluor)
c1coc(CNC2CCCCCCC2)c1	Avidin fluor 84
Cc1nc(N2CCC(C)CC2)c2nnn(Cc3ccccc3)c2n1	GSH fluor 89
COc1ccc(C2C(C(=O)NCc3ccco3)c3ccccc3C(=O)N2C)cc1 (stereo not drawn)	none
O=C(CC1NC(=S)NC1=O)c1ccc(Cl)cc1 (stereo not drawn)	RGS7-Gao reg inconclusive (no result: GSH fluor)
CS/C(N)=N/S(=O)(=O)c1ccc(NC(C)=O)cc1	RGS7-Gao reg inconclusive, Avidin fluor 75 (no result: GSH fluor)

Source: PubChem BioAssay
